# Data reported in the supplement of paper PMC9588786.
# ± gives the standard deviation of the averaged measurements.
# Test system: HT-1080
# Experiment: relative cell viability with RSL3 co-treatment (fraction of control); higher = stronger protection from RSL3-induced ferroptosis (higher viability)
# Details: 10 µM
# 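Also: viability read as CCK-8 absorbance at 450 nm in cells co-exposed to the GPX4 inhibitor RSL3, relative to a 0.01% DMSO vehicle control.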
row,Structure (SMILES),relative cell viability
1,Cc1ccc(F)c(NC(=O)Nc2ccc(-c3cccc4[nH]nc(N)c34)cc2)c1 [Linifanib (ABT-869)],0.36 ± 0.046
2,CCS(=O)(=O)Nc1ccc2c(c1)/C(=C(/Nc1ccc(CN3CCCCC3)cc1)c1ccccc1)C(=O)N2 [Hesperadin],0.293 ± 0.12
3,COc1ccc(-c2ccc3c(N4CCOC[C@@H]4C)nc(N4CCOC[C@@H]4C)nc3n2)cc1CO,0.893 ± 0.13
4,O=C(NOC[C@H](O)CO)c1ccc(F)c(F)c1Nc1ccc(I)cc1F,0.897 ± 0.032
5,CCNc1nc(Nc2cc(F)c(C(=O)N3CCOCC3)cc2OC)ncc1C(F)(F)F,0.69 ± 0.089
6,Cc1cc(C(=O)NOCCO)c(Nc2ccc(I)cc2F)n(C)c1=O,0.793 ± 0.16
7,C=CC(=O)Nc1ccc2ncnc(Nc3cccc(Br)c3)c2c1,0.593 ± 0.055
